# Records with an inconclusive call do not appear. The source made the active and inactive calls. Unless noted, calls follow the shape of the dose curve; as a rule, active = well fitted inhibition curve with a large enough effect in the main read-out, with a control signal flat (not every such curve was filed as active); inconclusive = small, poorly fitted or top-dose-only effect, or effect the other way, or a change in a side signal; inactive = no such curve, though single readings can be large or run the other way.
# Target: ATPase family AAA domain-containing protein 5 (Homo sapiens) (UniProt Q96QE3)
# Sequence (Q96QE3 whole entry, looked up, the tested form may be a part): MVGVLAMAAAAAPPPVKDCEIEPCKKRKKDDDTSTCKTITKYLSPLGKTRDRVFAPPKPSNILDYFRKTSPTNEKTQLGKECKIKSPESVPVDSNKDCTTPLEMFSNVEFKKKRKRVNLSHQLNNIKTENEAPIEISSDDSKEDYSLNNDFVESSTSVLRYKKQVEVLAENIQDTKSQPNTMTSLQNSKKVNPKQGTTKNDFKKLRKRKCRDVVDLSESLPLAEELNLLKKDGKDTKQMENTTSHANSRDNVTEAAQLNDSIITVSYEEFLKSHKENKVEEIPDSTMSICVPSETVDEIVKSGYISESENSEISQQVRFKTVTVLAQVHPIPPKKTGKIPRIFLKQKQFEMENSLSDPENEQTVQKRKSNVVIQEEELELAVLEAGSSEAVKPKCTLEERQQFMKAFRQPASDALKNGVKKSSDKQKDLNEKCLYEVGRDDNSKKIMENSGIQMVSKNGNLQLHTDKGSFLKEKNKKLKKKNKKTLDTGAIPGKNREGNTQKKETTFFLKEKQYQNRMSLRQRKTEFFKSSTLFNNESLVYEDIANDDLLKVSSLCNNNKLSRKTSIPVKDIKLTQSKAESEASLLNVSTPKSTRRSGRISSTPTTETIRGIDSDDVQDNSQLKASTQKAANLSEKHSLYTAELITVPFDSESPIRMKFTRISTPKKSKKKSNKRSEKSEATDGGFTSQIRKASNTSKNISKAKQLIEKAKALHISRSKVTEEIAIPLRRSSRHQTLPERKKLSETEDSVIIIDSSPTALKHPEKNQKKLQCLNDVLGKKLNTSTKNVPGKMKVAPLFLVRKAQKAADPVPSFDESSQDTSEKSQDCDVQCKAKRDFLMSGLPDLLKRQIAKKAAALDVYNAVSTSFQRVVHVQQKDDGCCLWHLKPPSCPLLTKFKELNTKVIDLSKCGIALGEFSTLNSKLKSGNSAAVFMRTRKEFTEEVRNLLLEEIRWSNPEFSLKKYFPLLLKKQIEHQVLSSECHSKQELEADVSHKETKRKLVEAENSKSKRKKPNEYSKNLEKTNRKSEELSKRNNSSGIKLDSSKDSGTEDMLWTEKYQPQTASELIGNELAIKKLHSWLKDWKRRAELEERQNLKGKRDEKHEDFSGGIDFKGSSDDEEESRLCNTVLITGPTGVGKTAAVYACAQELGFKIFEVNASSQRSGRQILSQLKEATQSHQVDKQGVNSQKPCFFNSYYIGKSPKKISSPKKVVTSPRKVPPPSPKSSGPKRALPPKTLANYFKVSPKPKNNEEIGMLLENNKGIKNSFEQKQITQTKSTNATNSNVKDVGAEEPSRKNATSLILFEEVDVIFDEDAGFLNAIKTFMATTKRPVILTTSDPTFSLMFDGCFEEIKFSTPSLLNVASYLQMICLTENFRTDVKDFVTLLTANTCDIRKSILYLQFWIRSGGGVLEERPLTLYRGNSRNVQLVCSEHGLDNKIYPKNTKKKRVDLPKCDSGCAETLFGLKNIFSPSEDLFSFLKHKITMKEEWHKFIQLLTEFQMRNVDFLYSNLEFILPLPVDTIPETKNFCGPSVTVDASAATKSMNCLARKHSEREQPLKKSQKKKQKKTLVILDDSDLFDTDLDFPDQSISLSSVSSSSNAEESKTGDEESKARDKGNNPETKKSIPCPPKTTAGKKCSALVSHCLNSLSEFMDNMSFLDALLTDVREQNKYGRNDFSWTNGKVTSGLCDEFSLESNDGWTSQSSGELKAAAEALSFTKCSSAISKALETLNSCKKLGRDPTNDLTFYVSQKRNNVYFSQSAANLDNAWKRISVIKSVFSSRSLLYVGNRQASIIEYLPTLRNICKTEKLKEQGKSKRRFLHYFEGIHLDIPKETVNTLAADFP
# Assay: Validation screen for small molecules that inhibit ELG1-dependent DNA repair in human embryonic kidney (HEK293T) cells expressing luciferase-tagged ELG1 (AID 493107; active = well fitted inhibition curve with a large enough effect;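 also: cells co-treated with the DNA-damaging agent 5-fluorouridine alongside compound; % is scaled to controls: 0 for no effect and ±100 for the full control effect; inhibitors lower the ELG1-luciferase luminescence signal; nearly all actives have a fitted effect of over 70% in size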)
# Details: HEK293T ELG1-luciferase level, luminescence, 5-fluorouridine co-treatment, 16 h; series mostly up to 46.1 µM; activity change, negative = decrease: at the top concentration
# Summary of the method: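 HEK293T cells expressing luciferase-tagged ELG1 were co-treated with 5-fluorouridine and compound or DMSO for 16 hr at 37 °C, 5% CO2. Luciferase activity was then read with ONE-Glo after 30 min at room temperature; suppressed signal indicates blocked ELG1 function.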
row,Compound,"activity change, negative = decrease"
1,CC1=NS(=O)(=O)c2cc(Cl)ccc2N1,-3.12% (inactive)
2,O=C(O)CN(CCOCCOCCN(CC(=O)O)CC(=O)O)CC(=O)O,3.77% (inactive)
3,CCO/C([O-])=N/c1c[n+](N2CCOCC2)no1,19.9% (inactive)
4,CNCCC(Oc1ccccc1OC)c1ccccc1 (configuration not stated),2.43% (inactive)
5,C[N+](C)(C)CCOC(=O)CCC(=O)OCC[N+](C)(C)C,9.13% (inactive)
6,CCN(CC)CCCN(c1ccccc1)C1Cc2ccccc2C1,-0.127% (inactive)
7,CCCN(CCC)CCc1cccc2c1CC(=O)N2,28.6% (inactive)
8,C[C@@H](O)[C@H]1C(=O)N2C(C(=O)O)=C(SCCN=CN)C[C@H]12,0.36% (inactive)
9,CCN1CCC[C@H]1CNC(=O)c1c(O)c(Cl)cc(Cl)c1OC,6.1% (inactive)
10,CC(C)(Oc1ccc(CCNC(=O)c2ccc(Cl)cc2)cc1)C(=O)O,-1.52% (inactive)
11,NC(=O)c1cn(Cc2c(F)cccc2F)nn1,9.34% (inactive)
12,CCCCCCCC/C=C\CCCCCCCC(=O)NCc1ccc(O)c(OC)c1,-21.6% (inactive)
13,CC(=O)[C@@]1(O)CC[C@H]2[C@@H]3CCC4=CC(=O)CC[C@]4(C)[C@H]3CC[C@@]21C,-0.816% (inactive)
14,CCCCCN(CCCCC)C(=O)C(CCC(=O)O)NC(=O)c1ccc(Cl)c(Cl)c1 (configuration not stated),10.4% (inactive)
15,O=C(CCNNC(=O)c1ccncc1)NCc1ccccc1,19% (inactive)
16,COCCc1ccc(OCC(O)CNC(C)C)cc1 (configuration not stated),1.76% (inactive)
17,c1ccc2c(c1)CCCC2C1=NCCN1 (configuration not stated),-9.69% (inactive)
18,Cc1cccc(C)c1NC(=O)C(C)N (configuration not stated),8.31% (inactive)
19,OC(CCN1CCCCC1)(c1ccccc1)C1CCCCC1 (configuration not stated),-1.09% (inactive)
20,CCCN(CCC)C(=O)C(CCC(=O)O)NC(=O)c1ccccc1 (configuration not stated),20.3% (inactive)
21,Cc1ccc(S(=O)(=O)NC(=O)NN2CCCCCC2)cc1,5.83% (inactive)
22,CCCOc1ccccc1-c1nc2n[nH]nc2c(=O)[nH]1,4.09% (inactive)
23,NC(=O)c1ncn([C@@H]2O[C@H](CO)[C@@H](O)[C@H]2O)c1O,3.68% (inactive)

# Target: Thyrotropin-releasing hormone receptor (Homo sapiens) (UniProt P34981)
# Sequence (P34981 whole entry, looked up): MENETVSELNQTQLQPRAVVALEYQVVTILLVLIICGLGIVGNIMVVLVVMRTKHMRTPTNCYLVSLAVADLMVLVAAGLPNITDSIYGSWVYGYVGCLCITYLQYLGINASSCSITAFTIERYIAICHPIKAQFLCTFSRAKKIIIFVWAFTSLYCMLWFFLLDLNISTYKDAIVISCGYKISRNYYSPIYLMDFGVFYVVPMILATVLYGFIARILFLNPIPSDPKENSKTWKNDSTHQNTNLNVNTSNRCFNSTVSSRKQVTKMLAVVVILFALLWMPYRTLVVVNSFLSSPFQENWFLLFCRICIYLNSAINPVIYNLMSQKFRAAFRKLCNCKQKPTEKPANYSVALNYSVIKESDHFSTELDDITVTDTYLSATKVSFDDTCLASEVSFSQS
# Assay: qHTS for Small Molecule Agonists and Allosteric Enhancers of Human TRH Receptor: Validation Screen for Agonists (AID 493127;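 active = calcium activation more than 3 SD above the typical response in the agonist read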;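 also: intracellular calcium rise by fluo-8 fluorescence before TRH EC20 addition; 0% is about no effect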)
# Details: TRH receptor agonist cell assay; at 2 µM; stronger effect = higher value
# Summary of the method: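 TRHR-expressing cells were plated overnight in serum-containing medium, then loaded with fluo-8 calcium dye at room temperature for 30 min–1.5 h. After a 10 s baseline, compound was pin-transferred and calcium fluorescence (ex 480/em 530) read kinetically for agonist response.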
row,Compound,activation
1,CNCCC(Oc1ccccc1OC)c1ccccc1 (configuration not stated),2.38% (inactive)
2,CCN1CCC[C@H]1CNC(=O)c1c(O)c(Cl)cc(Cl)c1OC,0.938% (inactive)
3,CC(C)COCC(CN(Cc1ccccc1)c1ccccc1)N1CCCC1 (configuration not stated),0.812% (inactive)
4,CN(C(=O)CCCOc1ccc2[nH]c(=O)ccc2c1)C1CCCCC1,1.44% (inactive)
5,CCCCCN(CCCCC)C(=O)C(CCC(=O)O)NC(=O)c1ccc(Cl)c(Cl)c1 (configuration not stated),1% (inactive)
6,O=C(CCNNC(=O)c1ccncc1)NCc1ccccc1,0.188% (inactive)
7,Cc1ccc(S(=O)(=O)NC(=O)NN2CCCCCC2)cc1,0.188% (inactive)

# System: not listed separately
# Assay: Nrf2 qHTS screen for inhibitors: Validation (AID 493153); as to activity change, negative = inhibition: % of control where 0% means no effect
# Details: A549 ARE-Fluc reporter, 18-24 h; Potency: luciferase luminescence; viability change: measured here: cytotoxicity max response; luciferase luminescence, at 46.1 µM (top of the series); activity change, negative = inhibition: at the top concentration
# Summary of the method: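 A549 cells carrying an ARE-driven firefly luciferase reporter, in 5% FBS OPTI-MEM, were treated with compounds in concentration-response for 18-24 h at 37°C. Viability was read by CellTiter-Fluor fluorescence, then Nrf2 activity by luciferase luminescence.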
Compound,"activity change, negative = inhibition",viability change [%]
CC(C)[N+](C)(CCOC(=O)C1c2ccccc2Oc2ccccc21)C(C)C,-11.4% (inactive),-4.32
CC1=NS(=O)(=O)c2cc(Cl)ccc2N1,-5.8% (inactive),3.36
NC1=NCC2c3ccccc3Cc3ccccc3N12 (configuration not stated),6.13% (inactive),6.37
O=C(O)CN(CCOCCOCCN(CC(=O)O)CC(=O)O)CC(=O)O,0% (inactive),3.82
CCO/C([O-])=N/c1c[n+](N2CCOCC2)no1,-13% (inactive),7.49
CNCCC(Oc1ccccc1OC)c1ccccc1 (configuration not stated),-19.3% (inactive),4.36
C[N+](C)(C)CCOC(=O)CCC(=O)OCC[N+](C)(C)C,2.71% (inactive),0.0745
CCN(CC)CCCN(c1ccccc1)C1Cc2ccccc2C1,7.36% (inactive),-6.42
CCCN(CCC)CCc1cccc2c1CC(=O)N2,13.4% (inactive),1.11
C[C@@H](O)[C@H]1C(=O)N2C(C(=O)O)=C(SCCN=CN)C[C@H]12,2% (inactive),-3.32
CCN1CCC[C@H]1CNC(=O)c1c(O)c(Cl)cc(Cl)c1OC,7.78% (inactive),-0.523
CC(C)COCC(CN(Cc1ccccc1)c1ccccc1)N1CCCC1 (configuration not stated),21.1% (inactive),2.97
CC(C)(Oc1ccc(CCNC(=O)c2ccc(Cl)cc2)cc1)C(=O)O,-8.26% (inactive),5.14
CN1C(=O)CC[C@H]1c1cccnc1,6.22% (inactive),0.268
Cc1nc2ccccn2c(=O)c1CCN1CCC(C(=O)c2ccc(F)cc2)CC1,-5.83% (inactive),-13.1
NC(=O)c1cn(Cc2c(F)cccc2F)nn1,2.24% (inactive),-8.96

Compound,"activity change, negative = inhibition",viability change [%]
CCCCCCCC/C=C\CCCCCCCC(=O)NCc1ccc(O)c(OC)c1,-9.74% (inactive),-10.2
CSc1ccc(C(=O)c2[nH]c(=O)[nH]c2C)cc1,-13.6% (inactive),0
CCCCCN(CCCCC)C(=O)C(CCC(=O)O)NC(=O)c1ccc(Cl)c(Cl)c1 (configuration not stated),2.49% (inactive),3.55
O=C(CCNNC(=O)c1ccncc1)NCc1ccccc1,12.2% (inactive),-3.76
COCCc1ccc(OCC(O)CNC(C)C)cc1 (configuration not stated),2.15% (inactive),-2.79
c1ccc2c(c1)CCCC2C1=NCCN1 (configuration not stated),-6.13% (inactive),-0.882
Cc1cccc(C)c1NC(=O)C(C)N (configuration not stated),-11.7% (inactive),3.48
OC(CCN1CCCCC1)(c1ccccc1)C1CCCCC1 (configuration not stated),4.5% (inactive),-0.392
CCn1ccnc1CC1COc2ccccc2O1 (configuration not stated),32% (inactive),-1.46
CCCN(CCC)C(=O)C(CCC(=O)O)NC(=O)c1ccccc1 (configuration not stated),9.07% (inactive),-16.1
Cc1ccc(S(=O)(=O)NC(=O)NN2CCCCCC2)cc1,6.26% (inactive),-3.67
CCCOc1ccccc1-c1nc2n[nH]nc2c(=O)[nH]1,-21% (inactive),-11.3
NC(=O)c1ncn([C@@H]2O[C@H](CO)[C@@H](O)[C@H]2O)c1O,-6.36% (inactive),2.79
CCc1cccc(N(C)C(N)=Nc2cccc3ccccc23)c1,10.9% (inactive),-0.401
Cc1nc2sccn2c(=O)c1CCN1CCC(=C(c2ccc(F)cc2)c2ccc(F)cc2)CC1,9.58% (inactive),-8.03

# From PubChem BioAssay (NCATS)
